An excerpt weighted towards active compounds, which were near 10% of everything screened.
BAZ2B inh = blocks human BAZ2B; actives 4.4% (n = 360,000); Potency, µM (top dose mostly 114 µM), usual class: inhibitors; AlphaScreen BAZ2B-H3K14Ac peptide displacement; Q9UIF8; AID 504333; also: nearly all actives have a fitted effect of over 60% in size
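AlphaScreen luminescence quantifies BAZ2B engagement of H3K14Ac peptide; the protein and biotinylated peptide are both at 50 nM final, buffer PBS pH 7.4 with 0.01% Tween-20, all steps at room temperature.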
GLS inh = inhibitors of human glutaminase (GLS). GLS enzymatic activity, qHTS titration. actives 0.21% (n = 410,000). Potency, µM (highest dose often 45.5 µM), most hits filed as inhibitors
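hKGA in 45 mM KH2PO4 pH 8.2, 0.02% Tween-20 with pin-transferred compounds; 1 mM L-glutamine (stock) plus glutamate oxidase/HRP/Amplex Red coupling added. Fluorescence read initially and after 30 min at RT.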
G9a block = inhibitors of human histone lysine methyltransferase G9a; Potency, µM (titrated, usually from 102 µM), most hits filed as inhibitors; G9a H3K9 monomethylation, AlphaScreen, 2 h; actives 8.8% (n = 350,000); AID 504332; also: nearly all actives have a fitted effect of over 75% in size
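Step 1: enzyme (final 20 nM) with compound, 15 min RT. Step 2: substrate peptide 500 nM and SAM 20 uM, 2 h RT. Step 3: anti-H3K9me1 antibody and AlphaScreen beads, 10 min, then plate read.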
HP1b binding inh = blocks HP1-beta chromodomain binding to methylated histone tails; Potency, µM (top dose mostly 114 µM), most hits filed as inhibitors; AID 540317; P83916; AlphaScreen HP1-beta / biotin-H3K9me3 peptide binding; actives 0.56% (n = 390,000); also: nearly all actives have a fitted effect of over 70% in size
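HP1-beta protein (50 nM final) preincubated 30 min at room temperature with biotinylated H3(1-18)K9me3 peptide (50 nM) in PBS pH 7.4, 0.01% Tween-20, then compound added for 30 min. AlphaScreen streptavidin donor/nickel chelate acceptor beads (10 ug/mL final), 30 min dark, luminescence read.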
JMJD2A Tudor = inhibitors of human JMJD2A Tudor domain; actives 4.4% (n = 390,000); AID 504339; AlphaScreen JMJD2A-Tudor / H3K4me3 peptide binding; O75164; Potency, µM (titrated, usually from 114 µM), usual class: inhibitors; also: nearly all actives have a fitted effect of over 50% in size
A number is an active result; . = inactive; ? = inconclusive; / = no result shown; ! = not active in a repeat; [ ] = dose if it differs, or a comment. Calls follow the shape of the dose curve; as a rule, active = well fitted curve in the direction sought with a large enough effect; inconclusive = small, poorly fitted or top-dose-only effect, or another doubt; inactive = no such curve, though single readings can be large; an effect the other way counts as inactive or inconclusive.

SMILES	BAZ2B inh	GLS inh	G9a block	HP1b binding inh	JMJD2A Tudor
O=C(N/N=C/c1ccc(O)c(O)c1)N/N=C/c1ccc(O)c(O)c1	32µM	.	45µM	35µM	11µM
COC(=O)c1ccc(COc2ccc(/C=N/NC(N)=S)cc2)o1	.	.	50µM	.	.
CCSc1nc(O)cc(=O)[nH]1	.	.	.[12.7 µM]	.	.
Cc1ccc(-c2csc(NC(=O)c3ccno3)n2)cc1	?	.	50µM	.	79µM
c1ccc(CNc2ncncc2-c2ccoc2)cc1	/	/	.[0.501 µM]	/	/
CCC(C)(C)n1nnnc1C(c1cc2cccc(C)c2[nH]c1=O)N1CCCC1 (configuration not stated)	.	.	11.2µM	.	.
CSc1ccccc1NC(=O)c1cnc2n(c1=O)CCS2	.	.	?	.	.
Cn1nc(C(=O)N2CCN(c3ccc(F)cc3)CC2)c2c1-c1ccccc1SC2	.	.	.	.	?
COc1cccc(Nc2nnc(SCc3cc([N+](=O)[O-])cc4c3OCOC4)s2)c1	.	.	?	.	?
COc1cc(CN2CCN(Cc3ccc(SC)cc3)CC2)cc(OC)c1O	50.1µM	.	7.94µM	25.1µM	0.891µM
CC1CN(c2ccc([N+](=O)[O-])c(NCCOc3ccc(Cl)cc3)c2)CC(C)N1 (configuration not stated)	11µM	.	45µM	?	32µM
CCOC(=O)/C=C(\C)Sc1cc(O)c2ccccc2c1O	28µM	.	2.5µM	7.9µM	7.9µM
O=C(c1ccc([N+](=O)[O-])cc1)N1CCN(C(=O)c2cccs2)CC1	.	.	.	.	.
CC(C)(C)n1nnnc1C(c1cccc(C#N)c1)N1CCCCCC1 (configuration not stated)	.	.	71µM	.	.
Cc1ccc(C(=O)Nc2ccc3c(c2)N(C)C(=O)c2ccccc2S3)cc1	.	.	.	.	.
OCC1CCCN(Cc2ccc(-c3ccccc3)cc2)C1 (configuration not stated)	?	.	/	?	2.2µM
N#C/C(=C\c1ccc(-c2ccc(C(=O)O)cc2)o1)c1nc2ccccc2[nH]1	.	.	.	?	89µM
CCN(CC)c1ccc(Nc2nc(Cl)ncc2Br)cc1	35µM	.	10µM	?	28µM
COc1ccc(CCC(C)NCc2ccccc2OC)cc1 (configuration not stated)	.	.	.	.	.
Cc1[nH]n(-c2ccccc2)c(=O)c1N=Nc1c(Cl)cccc1Cl	?	.	22µM	.	.
COc1ccc2c(c1)c1c(c(=O)n(Cc3ccccc3)c(=O)n1CC(=O)NCc1ccc(C)cc1)n2C	.	.	.	.	.
COc1ccc(Nc2nc(-c3ccc(OC)cc3)c(CCC(=O)O)s2)cc1	?	?	?	.	.
O=c1c(-c2ccc(Cl)cc2)nc2cnc(N3CCOCC3)nc2n1-c1ccccc1	/	/	.[0.501 µM]	/	/
CCCn1c(SCC(=O)c2cc(C)n(-c3cc(C)on3)c2C)n[nH]c1=O	.	.	?	.	.
CC(=O)Nc1ccc(C(=O)N2CCCC(c3cc(C(=O)NCc4ccc(F)cc4)no3)C2)cc1 (configuration not stated)	/	.	/	/	/
SMILES	BAZ2B inh	GLS inh	G9a block	HP1b binding inh	JMJD2A Tudor
O=C(Nc1ccccc1N1CCCC1)C1CCN(C(=O)c2ccc(Cl)cc2)CC1	.	.	50µM	.	.
CCC(=O)NC(/C=C/c1ccccc1)c1cc([N+](=O)[O-])c2cccnc2c1O (configuration not stated)	4.47µM	/	3.16µM	/	/
C=CCn1c(=S)[nH]c2scc(-c3cccs3)c2c1=O	.	.	.	.	.
CC1CCN(C2=C(NS(=O)(=O)c3ccccc3)C(=O)c3ccccc3C2=O)CC1	6.3µM	?	4µM	14µM	14µM
Cc1cc(Br)ccc1SCC(=O)OCC(=O)NC(C)c1ccccc1 (configuration not stated)	.	.	40µM	.	.
CCCCNC(=O)CCCn1c(=S)[nH]c2cc3c(cc2c1=O)OCO3	.	.	.	.	.
O=C(Cc1ccc(S(=O)(=O)N2CCOCC2)s1)Nc1ccc(N2CCOCC2)cc1	/	.	?	.	.
Cc1ccc(S(=O)(=O)N2CCCC(c3nc4c(nnn4Cc4ccc(OC(F)(F)F)cc4)c(=O)[nH]3)C2)cc1 (configuration not stated)	.	.	.	.	.
CCOC(=O)c1c(NC(=O)CSc2nc3ccccc3[nH]2)sc2c1CC(C)(C)NC2(C)C	.	.	39.8µM	.	.
N#Cc1c(Sc2ncc(C(F)(F)F)cc2Cl)nsc1C/C=N\OCc1ccccc1Br	44.7µM	.	20µM	.	?
CC1(C)CC(NC(=O)c2ccccn2)CC(C)(C)N1O	50.1µM	.	?	.	?
COC(=O)c1sc(=S)n(-c2ccccc2OC)c1N	.	.	35µM	.	.
COc1ccc(C=O)cc1COc1ccc2c(c1)OCO2	?	.	.[0.501 µM]	.	7.1µM
O=C(CSc1ncn[nH]1)Nc1ccc(Cl)c(Cl)c1	.	.	45µM	.	.[11.4 µM]
O=C(O)c1cccc(-n2cccc2/C=C2/NC(=O)N(c3ccc(Cl)cc3)C2=O)c1	1.8µM	.	1.4µM	1.1µM	0.79µM
O=c1cc(-c2ccccc2)n2c(SCc3ccc([N+](=O)[O-])cc3)nnc2[nH]1	.	.	.	.	.
CCc1cc(-c2n[nH]c(=S)n2N)n(C)n1	79µM	.	10µM	?	8.9µM
COc1ccc(-n2c(N)c(C(=O)NCc3ccco3)sc2=S)cc1	.	.	?	.	.
C#CCOCCOCCOCCNc1nc(N2CCN(C(=O)CCCCCCCCCCNC(=O)[C@H](CCCCN)n3cc(CCO)nn3)CC2)nc(N2CCN(C(=O)CCCCCCCCCCNC(=O)[C@H](CCCCN)n3cc(CCO)nn3)CC2)n1	.	?	.[2.33 µM]	?	89µM
Cc1ccc(C)c(N2CCN(C(=O)C3CCN(S(=O)(=O)c4cn(C)cn4)CC3)CC2)c1	.	.	.	.	.
O=C1Nc2ccccc2SC(c2ccccc2)C1O (configuration not stated)	40µM	.	10µM	.	56µM
Clc1ccccc1CSc1nnc(-c2ccncc2)o1	.	.	.	.	.
C=CCn1c(-c2cccc3ccccc23)n[nH]c1=S	.	/	?	.	.
COC(=O)CSc1nc(N)c(NC(=O)c2ccc(OC)c(OC)c2)c(=O)[nH]1	.	.	?	.	.
Cc1ccc(N=C/C(C(=O)C(F)(F)F)=C(\O)c2ccco2)cc1Cl	.	.	44.7µM	.	?
CC1(C)CC(=O)c2cc(-c3nc(-c4ccc(Cl)cc4)cs3)c(=O)n(-c3ccc(Cl)cc3)c2C1	.	.	.	.	.
C[n+]1ccccc1/C=C/c1ccc2ncccc2c1	?	.	/	.	.
C#CCOCCOCCOCCNc1nc(N2CCN(C(=O)CCCCCCCCCCNC(=O)[C@H](CCCCN)n3cc(CCCC(=O)O)nn3)CC2)nc(N2CCN(C(=O)CCCCCCCCCCNC(=O)[C@H](CCCN=C(N)N)n3cc(C[C@@H](C)CC)nn3)CC2)n1	50.1µM	.	.[2.33 µM]	.	56.2µM
